PMC4336329 (PLoS ONE, 2015)
Out of some 310,000 compounds screened, about 14,000 (4.5%) showed an effect of 50% or more. Effects have a minus sign here. The entries come from a sample that favours strong results as a whole.

Target: human ether-à-go-go-related gene (hERG) potassium channel (human, UniProt Q12809)
Test: primary screen, population patch clamp on CHO cells stably expressing hERG; higher = less effect of the substance
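Further: peak tail current of the secondary pulse compared with the same well before compound.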

Chain of human ether-à-go-go-related gene (hERG) potassium channel (Q12809 whole entry, looked up): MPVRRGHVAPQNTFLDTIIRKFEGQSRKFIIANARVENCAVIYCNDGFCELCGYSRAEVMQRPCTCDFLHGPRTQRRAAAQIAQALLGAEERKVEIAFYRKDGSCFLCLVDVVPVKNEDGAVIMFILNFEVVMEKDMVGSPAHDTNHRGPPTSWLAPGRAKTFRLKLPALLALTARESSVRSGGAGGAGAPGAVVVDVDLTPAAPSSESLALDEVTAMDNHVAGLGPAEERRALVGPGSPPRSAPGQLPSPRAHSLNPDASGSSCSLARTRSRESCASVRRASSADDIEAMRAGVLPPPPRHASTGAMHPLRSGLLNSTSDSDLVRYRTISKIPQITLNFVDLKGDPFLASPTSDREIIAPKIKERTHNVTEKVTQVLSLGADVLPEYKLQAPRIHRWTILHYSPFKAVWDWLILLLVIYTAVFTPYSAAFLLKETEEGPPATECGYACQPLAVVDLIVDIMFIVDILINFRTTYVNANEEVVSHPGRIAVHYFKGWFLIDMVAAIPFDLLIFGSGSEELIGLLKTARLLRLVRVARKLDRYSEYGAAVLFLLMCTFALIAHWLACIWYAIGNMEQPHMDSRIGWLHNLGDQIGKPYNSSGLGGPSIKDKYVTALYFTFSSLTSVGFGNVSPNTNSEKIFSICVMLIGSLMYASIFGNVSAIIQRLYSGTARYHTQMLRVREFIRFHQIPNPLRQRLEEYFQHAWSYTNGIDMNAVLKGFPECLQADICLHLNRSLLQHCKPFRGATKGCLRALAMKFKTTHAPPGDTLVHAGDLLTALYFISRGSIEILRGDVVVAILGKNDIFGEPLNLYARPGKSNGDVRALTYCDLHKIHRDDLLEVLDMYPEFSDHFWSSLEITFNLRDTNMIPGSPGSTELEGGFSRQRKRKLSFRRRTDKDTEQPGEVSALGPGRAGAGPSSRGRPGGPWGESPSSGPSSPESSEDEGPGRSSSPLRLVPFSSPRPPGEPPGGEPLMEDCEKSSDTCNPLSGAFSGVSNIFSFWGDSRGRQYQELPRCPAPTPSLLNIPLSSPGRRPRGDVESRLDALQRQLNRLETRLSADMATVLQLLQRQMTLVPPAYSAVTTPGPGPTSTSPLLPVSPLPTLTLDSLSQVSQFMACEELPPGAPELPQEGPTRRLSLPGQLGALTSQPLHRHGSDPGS

SMILES	hERG current change (%, negative = inhibition) at 10uM [%]
CN1C(=O)c2cccc3c(Br)ccc(c23)C1=O	-16.2
COc1ccccc1N/C=C/c1onc(C)c1[N+](=O)[O-]	1.63
CS(=O)(=O)Nc1ccc(S(=O)(=O)N2CCCCCC2)cc1	-65.4
CCc1ccc(NC(=O)COC(=O)CCc2nc3cc(S(=O)(=O)N(CC)CC)ccc3n2C)cc1	-60
Cc1ccn2c(C(=O)N/N=C\c3ccccc3[N+](=O)[O-])c(C)nc2c1	-27.2
COc1ccc(OC)c(S(=O)(=O)N(C)CC(=O)N2CCc3ccccc3C2)c1	-35.1
CCO[C@@H]1OC(C(=O)NCc2ccccc2)=C[C@H](c2coc3ccccc3c2=O)[C@H]1CCCO	-47.5
CCn1c(C)[n+](CCOC(C)=O)c2cc(Cl)c(Cl)cc21.[I-]	-8.87
CC(=O)N/C(=C\c1ccccc1)C(=O)OCC(=O)c1ccccc1	9.41
O=C(CCc1nnc2ccc(NCCCN3CCCC3=O)nn12)NCc1ccccc1Cl	-1.05
CC(=O)c1ccc(C(=O)N2CCCC(N3CCN(c4ccc(F)cc4)CC3)C2)s1 (centres unmarked)	-63.7
Cc1cc(OC(C)C(=O)NCC2CCC(C(=O)O)CC2)c2c(C)cc(=O)oc2c1 (centres unmarked)	24.5
CCn1nnnc1SCC(=O)N1CCN(c2ccccc2)CC1	-10.4
NC(=O)[C@H]1CC2(CC(c3cccc(NC(=O)COc4ccc(Cl)cc4)c3)=NO2)CN1C(=O)c1ccc(Cl)cc1 (some centres unmarked)	-9.96
CCCC(C)c1nnc(NC(=O)C2CC(=O)N(CCc3ccc(F)cc3)C2)s1 (centres unmarked)	-30.1
CCOC(=O)c1cc(-c2ccccc2)sc1NC(=O)CC	1.19
Cc1ccccc1C(=O)Oc1ccc2ccc(O)cc2c1	14.5
COc1cc(NC(=O)NNC(=O)c2cc3occc3n2C)cc(OC)c1OC	26.1
O=C(CCN1C(=O)C2C3CCC(C3)C2C1=O)OCC(=O)c1ccc(Cl)cc1 (centres unmarked)	-53.2
CNC(=O)NC(=O)C(C)N1CCN(C/C=C/c2ccccc2)CC1 (centres unmarked)	-63
Cc1ccc(CN2C(=O)CCC2C(=O)NCCc2ccccc2)cc1 (centres unmarked)	7.99
O=C(c1csc2c1CCCC2)N1CCN(c2ccccc2)CC1	-14.8
O=C(O)CCCNc1cc(N2CCN(C(=O)c3ccco3)CC2)c2noc3c2c1C(=O)c1ccccc1-3	19
CC(C)(C)n1nnnc1C(c1ccc(F)cc1)N1CCN(Cc2ccc3c(c2)OCO3)CC1 (centres unmarked)	-37.8

SMILES	hERG current change (%, negative = inhibition) at 10uM [%]
Cc1ccc(NCC(=O)Nc2cccc(F)c2)cc1S(=O)(=O)N1CCCCCC1	-22.6
C[N+]1(C)[C@@H]2CC[C@H]1CC(OC(=O)C(c1ccccc1)c1ccccc1)C2.[I-] (some centres unmarked)	18
O=C(NCc1ccc(F)cc1)C(=O)NCC1OCCN1C(=O)c1cccs1 (centres unmarked)	-4.15
CC1CN(C(=O)c2ccccc2OCc2ccc(Cl)cc2Cl)CC(C)O1 (centres unmarked)	-37.7
CCC(c1nnnn1Cc1ccc(F)cc1)N1CCN(C2CCCCC2)CC1.Cl (centres unmarked)	-53
COc1cc(CCN2C(=O)N[C@@H](CCc3ccccc3)C(C(C)=O)=C2C)cc(OC)c1OC	-12.6
CCc1nc(Nc2ccccc2)c2nnn(Cc3ccccc3)c2n1	8.23
COc1ccc2nc3oc(C(=O)N4CCC5(CC4)OCCO5)cc3cc2c1	-16.5
COc1ccc(NC(=O)CSc2nc3ccccc3c(=O)n2CCNC(C)=O)c(OC)c1	-25.1
CNC(=O)c1ccc(-c2cc(C(F)(F)F)nn2C)s1	17.6
Cc1ccc(N2CCN(C(=O)Nc3cccc([N+](=O)[O-])c3)CC2C)cc1 (centres unmarked)	-78.3
O=C(Nc1ccccc1)c1ccc(S(=O)(=O)NCc2ccco2)cc1	-11.6
Cc1cc(C)n(-c2cc(N3CCN(S(=O)(=O)c4ccc(Cl)cc4)CC3)ccc2[N+](=O)[O-])n1	-32.8
CCCCCNC(=O)Cc1ccc(S(=O)(=O)N2CCOCC2)s1	-5.94
CCOC(=O)C1CCN(C(=O)Cn2cnc3sc(C)c(S(=O)(=O)N4CCC(C)CC4)c3c2=O)CC1	-67.9
COc1ccc(N2CCN(CCCNC(=O)Cn3c(=O)c4cccn4c4cccnc43)CC2)cc1	-57.2
CC1(C)NC(=O)N(CC(O)COc2ccccc2C(=O)Nc2ccccc2)C1=O (centres unmarked)	-6.2
O=S(=O)(c1ccc(Cl)cc1)N1CCC(c2nc3ccccc3[nH]2)CC1	1.05
CC(=O)Nc1ccc(NC(=O)C2CCCN(c3ncccn3)C2)cc1 (centres unmarked)	2.63
Cc1ccccc1OCCN1CCCC1	7.01
Cc1ccc2nc(Cl)c3cc(C(=O)N(CCN(C)C)Cc4ccco4)sc3c2c1	-39.8
Cc1ccc(NC(=O)c2ccc(Cl)c(S(=O)(=O)N3CCCCCC3)c2)nc1	-57.9
O=C(Nc1ccc(Cl)cc1)c1cc(S(=O)(=O)N2CCOCC2)cs1	-51.2
